Test results from PubChem BioAssay (EPA / NIEHS).
Values joined by “and” are separate entries in the source; they are usually repeats but may differ in a detail not shown here. Equal entries are not always repeated. Records with an inconclusive call do not appear. Some structures have more than one record in an assay (separate samples or runs), and their calls can disagree. Active and inactive are the calls of the source. The calls were made as follows: active = hit-call score of the fitted dose curve at least 0.9, where 1 is the maximum; inconclusive = response in the unintended direction; inactive = score below 0.9.

Columns and labels:
[1] = TOX21_p53_BLA_p5_viability: Viability Assessment in the Tox21 HCT-116 p53 Agonism Beta-lactamase Assay, Phase 5 (AID 2283600)
How it was run: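 Decreased CellTiter-Glo luminescence denotes lost viability. Exposure: 16 h at 37C, 5% CO2, with compounds from DMSO stocks diluted 217-fold in wells of 4000 cells.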

[2] = target: Cellular tumor antigen p53 (Homo sapiens) (UniProt P04637); assay: TOX21_p53_BLA_p4_ratio: Tox21 HCT-116 p53 Agonism Beta-lactamase Assay, Ratio, Phase 4 (AID 2283601)
How it was run: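 HCT116 cells carrying an inducible beta-lactamase reporter were plated at 4000 cells/well, rested 5 h, then exposed to compounds in DMSO (217-fold dilution) for 16 h at 37C. CCF4-AM substrate was loaded 2 h at room temperature; 460/530 nm emission ratio scored gain-of-signal versus DMSO.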

[3] = CCTE_Simmons_CellTiterGLO_HEK293T: Viability Assessment in CCTE's Assays for Thyroperoxidase (TPO) Inhibition, Simmons Lab (AID 2283665);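 as to AC50: cells exposed to compound for 24 h before readout; actives reduce ATP signal below DMSO vehicle meaning cytotoxicity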
How it was run: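 ATP depletion measured in HEK293T cells after 24 h dosing (8 concentrations, 5 nM–87.5 uM final; DMSO 0.5%) using CellTiter-Glo luminescence; curves fit for loss of signal against DMSO baseline.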

[4] = Tanguay_ZF_120hpf_MORT_legacy: (Legacy) Oregon State University Tanguay Lab 120 Hour Post-fertilization zebrafish Assay for Mortality (AID 2283633);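 as to AC50: fitted as increase in binary mortality versus DMSO negative control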
How it was run: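 Dechorionated Tropical 5D wild-type zebrafish embryos, one per well from 6 hpf, static exposure in 0.64% DMSO at 28C until 120 hpf. Mortality scored as binary by brightfield microscopy at 24 and 120 hpf.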

[5] = Tanguay_ZF_120hpf_YSE_legacy: (Legacy) Oregon State University Tanguay Lab 120 Hour Post-fertilization zebrafish Assay for Yolk Sac Edema (AID 2283634);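 as to AC50: actives raise the incidence of yolk sac edema above the DMSO baseline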
How it was run: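 Dechorionated Tropical 5D wild-type zebrafish embryos were exposed statically, one per well, from 6 to 120 hpf at 28C in 0.64% DMSO. Yolk sac edema was scored present/absent by brightfield at 120 hpf, and dead embryos were excluded.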

[6] = Tanguay_ZF_120hpf_AXIS_legacy: (Legacy) Oregon State University Tanguay Lab 120 Hour Post-fertilization zebrafish Assay for Body Axis Malformation (AID 2283635);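 as to AC50: potency for an increased fraction of larvae scored with body axis malformation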
How it was run: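 Dechorionated wild-type Tropical 5D zebrafish embryos, one per well, statically exposed from 6 hpf to 120 hpf at 28C in 0.64% DMSO final. Body axis malformation scored present/absent by brightfield microscopy at 120 hpf; dead embryos excluded.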

[7] = Tanguay_ZF_120hpf_EYE_legacy: (Legacy) Oregon State University Tanguay Lab 120 Hour Post-fertilization zebrafish Assay for Eye Malformation (AID 2283636);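 also: binary presence or absence of eye malformation scored by brightfield in 120 hpf larvae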
How it was run: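 Static waterborne exposure of dechorionated zebrafish embryos (strain Tropical 5D), 6 to 120 hpf, sealed plates at 28C, 0.64% DMSO vehicle. Eye malformation is scored as a binary endpoint, with gain of signal analysed relative to DMSO.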

[8] = Tanguay_ZF_120hpf_SNOU_legacy: (Legacy) Oregon State University Tanguay Lab 120 Hour Post-fertilization zebrafish Assay for Snout Malformation (AID 2283637)
How it was run: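 Dechorionated zebrafish, individually housed from 6 hpf in covered, sealed wells at 28C with 0.64% DMSO vehicle, were examined at 120 hpf for snout malformation. Responses were binary and analysed positive-direction relative to DMSO.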

[9] = Tanguay_ZF_120hpf_JAW_legacy: (Legacy) Oregon State University Tanguay Lab 120 Hour Post-fertilization zebrafish Assay for Jaw Malformation (AID 2283638);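 as to AC50: active means more embryos with jaw malformation than DMSO controls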
How it was run: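 Dechorionated Tropical 5D wild-type zebrafish embryos, one per well, exposed statically from 6 hpf to 120 hpf at 28C in 0.64% DMSO. Jaw malformation was scored by brightfield microscopy as present or absent. It was not scored in dead embryos.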

[10] = Tanguay_ZF_120hpf_OTIC_legacy: (Legacy) Oregon State University Tanguay Lab 120 Hour Post-fertilization zebrafish Assay for Otic Vesicle Malformation (AID 2283639)
How it was run: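 Wild-type zebrafish larvae, whole-embryo exposure from early stage to 120 hpf at 28C. Binary brightfield scoring of otic vesicle morphology, fitted in the positive direction against the DMSO baseline.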

[11] = Tanguay_ZF_120hpf_PE_legacy: (Legacy) Oregon State University Tanguay Lab 120 Hour Post-fertilization zebrafish Assay for Pericardial Edema (AID 2283640);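 as to AC50: potency for increased incidence of pericardial edema versus DMSO baseline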
How it was run: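 Tropical 5D wild-type zebrafish embryos were statically exposed until 120 hpf at 28C, with 0.64% DMSO final. Pericardial edema was scored by brightfield as present or absent; endpoints were not scored in dead embryos.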

[12] = Tanguay_ZF_120hpf_BRAI_legacy: (Legacy) Oregon State University Tanguay Lab 120 Hour Post-fertilization zebrafish Assay for Brain Malformation (AID 2283641)
How it was run: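 Tropical 5D wild-type zebrafish embryos exposed statically until 120 hpf at 28C, 0.64% DMSO final, sealed and dark. Brain malformation scored present/absent by brightfield at 120 hpf; dead embryos excluded. Trimethyltin chloride 5uM positive control.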

[13] = Tanguay_ZF_120hpf_SOMI_legacy: (Legacy) Oregon State University Tanguay Lab 120 Hour Post-fertilization zebrafish Assay for Somite Malformation (AID 2283647)
How it was run: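 Dechorionated Tropical 5D wild-type zebrafish embryos, one per well from 6 hpf, statically exposed at 28C to 120 hpf in 0.64% DMSO; somite malformation scored present/absent by brightfield; trimethyltin 5 uM positive control; dead embryos not scored.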

[14] = Tanguay_ZF_120hpf_PFIN_legacy: (Legacy) Oregon State University Tanguay Lab 120 Hour Post-fertilization zebrafish Assay for Pectoral Fin Malformation (AID 2283648);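 also: each larva judged yes or no for fin defect by brightfield with dead larvae skipped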
How it was run: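 Scoring of pectoral fin malformation was binary, made at 120 hpf on larvae exposed statically from 6 hpf after enzymatic chorion removal. Activity was fitted upward relative to DMSO controls at 0.64% (vol/vol).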

[15] = Tanguay_ZF_120hpf_CFIN_legacy: (Legacy) Oregon State University Tanguay Lab 120 Hour Post-fertilization zebrafish Assay for Caudal Fin Malformation (AID 2283649)
How it was run: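 Dechorionated Tropical 5D wild-type embryos, one per well from 6 hpf, static exposure to 120 hpf at 28C in 0.64% DMSO. Caudal fin malformation scored by brightfield as present/absent; not scored in dead embryos.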

[16] = Tanguay_ZF_120hpf_PIG_legacy: (Legacy) Oregon State University Tanguay Lab 120 Hour Post-fertilization zebrafish Assay for Pigmentation Malformation (AID 2283650)
How it was run: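 Endpoint is incidence of abnormal pigmentation at 120 hpf in dechorionated 5D zebrafish exposed singly from 6 hpf at 28C, DMSO vehicle at 0.64%. Embryos dying by 24 or 120 hpf are excluded from scoring.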

[17] = Tanguay_ZF_120hpf_CIRC_legacy: (Legacy) Oregon State University Tanguay Lab 120 Hour Post-fertilization zebrafish Assay for Circulatory Malformation (AID 2283651)
How it was run: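 Binary circulatory-malformation call at 120 hpf via brightfield imaging, relative to DMSO controls. Embryos (5D strain, chorion removed) received static, light-shielded exposure at 28C.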

[18] = Tanguay_ZF_120hpf_SWIM_legacy: (Legacy) Oregon State University Tanguay Lab 120 Hour Post-fertilization zebrafish Assay for Swim Bladder Malformation (AID 2283654);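 also: swim bladder malformation in each larva scored yes or no under brightfield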
How it was run: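 Static waterborne exposure of single dechorionated Tropical 5D zebrafish embryos, 6–120 hpf, 28C, 0.64% DMSO final. Read-out: swim bladder malformation, present/absent, relative to DMSO negative control; trimethyltin chloride 5uM served as positive control.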

[19] = Tanguay_ZF_120hpf_TRUN_legacy: (Legacy) Oregon State University Tanguay Lab 120 Hour Post-fertilization zebrafish Assay for Truncated Body (AID 2283655)
How it was run: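 Dechorionated Tropical 5D wild-type embryos placed singly from 6 hpf and statically exposed to 120 hpf at 28C, final DMSO 0.64%. Truncated body scored as present/absent by brightfield; not scored in dead embryos.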

[20] = Tanguay_ZF_120hpf_NC_legacy: (Legacy) Oregon State University Tanguay Lab 120 Hour Post-fertilization zebrafish Assay for Notochord and Tail Malformation (AID 2283656)
How it was run: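 Binary notochord-distortion calls, made by brightfield inspection, form the read-out; activity is fitted in the positive direction against DMSO. Exposure ran statically from 6 to 120 hpf at 28C with 0.64% DMSO.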

Measured: AC50

Cellular tumor antigen p53 (Homo sapiens), sequence (P04637 whole entry, looked up): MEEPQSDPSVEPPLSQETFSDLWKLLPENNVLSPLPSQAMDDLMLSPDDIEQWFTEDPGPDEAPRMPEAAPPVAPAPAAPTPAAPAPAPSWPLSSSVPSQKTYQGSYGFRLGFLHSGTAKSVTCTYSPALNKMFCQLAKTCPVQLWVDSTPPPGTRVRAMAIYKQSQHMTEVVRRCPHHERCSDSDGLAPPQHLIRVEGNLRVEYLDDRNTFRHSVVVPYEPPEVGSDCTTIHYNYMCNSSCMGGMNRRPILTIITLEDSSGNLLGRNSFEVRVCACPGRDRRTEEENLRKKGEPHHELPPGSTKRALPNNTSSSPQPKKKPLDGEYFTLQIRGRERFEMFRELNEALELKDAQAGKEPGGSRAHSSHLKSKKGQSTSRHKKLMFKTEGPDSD

CC12CCC(C1)C(C)(C)C2O (stereo unspecified)
inactive: [1] | [2]

CCCCC/C=C\C=C\C(=O)OCC
active: [1] 47.7 µM | [2] 89.9 µM | [3] 88.6 µM

CCCCOCCOCCO
not listed: [3]
inactive: all other assays above

O=c1cc(-c2ccc(O)cc2)oc2cc(O)cc(O)c12
active: [2] 13.4 µM
inactive: [1] | [2] | [3]

CC/C(=C(\c1ccccc1)c1ccc(OCCN(C)C)cc1)c1ccccc1
active: [1] 64.3 µM [middle of 4 runs] | [2] 40 µM and 84.5 µM and 42 µM | [4] 31.4 µM | [3] 8.72 µM and 6.64 µM
inactive: [2] | [4] | [5] | [6] | [8] | [10] | [11] | [13] | [14] | [15] | [16] | [17] | [18] | [19] | [20]

COC(=O)c1ccc(C(=O)OC)cc1
active: [5] 37 µM | [6] 21.1 µM | [7] 34 µM | [8] 30.2 µM | [9] 32.7 µM | [11] 28.9 µM | [12] 44.4 µM | [18] 12.3 µM
not listed: [3] | [16]
inactive: all other assays above

O=S(=O)(O)c1cc(O)c(O)c(S(=O)(=O)O)c1
inactive: [1] | [2]

CC(C)(C)c1cccc(O)c1
inactive: [1] | [2] | [3]

C#C[C@]1(O)CC[C@H]2[C@@H]3CCc4cc(O)ccc4[C@H]3CC[C@@]21C
not listed: [1] | [2] | [3] | [6]
inactive: all other assays above
